Bioassay records as filed in PubChem.
CYP2C19 activ = human CYP2C19 activators, primary screen, biochemical, luminescence. activation factor at 5 µM. recombinant CYP2C19, luciferin-H EGE luminescence; stronger effect = higher value; 0 = fully inhibited enzyme, 1 = untreated enzyme. 96,000 tested, under 10 active. Cytochrome P450 2C19 (Homo sapiens), P33261;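 active means activation factor of at least 2 at 5 µM in the primary screen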;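 further: 0 = wells with 2.5 mM tranylcypromine and 1 = vehicle-only wells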
Cav3 T inh = Cav3.2 calcium influx blockers – cell-based, Fluo-4 calcium fluorescence, FDSS, MLSMR library, primary screen; Voltage-dependent T-type calcium channel subunit alpha-1H (Homo sapiens), O95180; B-score at 10 µM; Cav3.2-expressing cells; stronger effect = lower value; 100,000 tested, 4% active;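 active means single-dose well whose peak fluorescence ratio is a statistical outlier from its plate by either plate-standardised score or position-corrected B-score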
CYP2C9 inhib = blockers of cytochrome P450 2C9 activity – biochemical, luminescence, ADME assay, primary screen. AID 777, 2007. P11712. CYP2C9 Supersomes, luciferin-H conversion. inhibition, % at 5 µM. 96,000 tested, 20% active;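 active means blocking of liver enzyme CYP2C9 beyond about 50% at 5 µM, limit read from the data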
PTK2B oligo ant = antagonists of Pyk2 self-association, primary screen, Q293 cells, FERM NanoBiT luminescence, HTS | Protein-tyrosine kinase 2-beta (Homo sapiens), Q14289 | stronger effect = lower value | z-score (the deposit names both 25 µM and 10 µM) | 99,000 tested, 0.83% active | AID 1347419, 2020;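 active means Z-score of -3 or lower, scaled per plate to the spread of control and sample wells; inactive means z-score above -3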;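 further: negative z-score means lost luminescence so less FERM oligomerization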
Target sequence (Q14289 whole entry, looked up): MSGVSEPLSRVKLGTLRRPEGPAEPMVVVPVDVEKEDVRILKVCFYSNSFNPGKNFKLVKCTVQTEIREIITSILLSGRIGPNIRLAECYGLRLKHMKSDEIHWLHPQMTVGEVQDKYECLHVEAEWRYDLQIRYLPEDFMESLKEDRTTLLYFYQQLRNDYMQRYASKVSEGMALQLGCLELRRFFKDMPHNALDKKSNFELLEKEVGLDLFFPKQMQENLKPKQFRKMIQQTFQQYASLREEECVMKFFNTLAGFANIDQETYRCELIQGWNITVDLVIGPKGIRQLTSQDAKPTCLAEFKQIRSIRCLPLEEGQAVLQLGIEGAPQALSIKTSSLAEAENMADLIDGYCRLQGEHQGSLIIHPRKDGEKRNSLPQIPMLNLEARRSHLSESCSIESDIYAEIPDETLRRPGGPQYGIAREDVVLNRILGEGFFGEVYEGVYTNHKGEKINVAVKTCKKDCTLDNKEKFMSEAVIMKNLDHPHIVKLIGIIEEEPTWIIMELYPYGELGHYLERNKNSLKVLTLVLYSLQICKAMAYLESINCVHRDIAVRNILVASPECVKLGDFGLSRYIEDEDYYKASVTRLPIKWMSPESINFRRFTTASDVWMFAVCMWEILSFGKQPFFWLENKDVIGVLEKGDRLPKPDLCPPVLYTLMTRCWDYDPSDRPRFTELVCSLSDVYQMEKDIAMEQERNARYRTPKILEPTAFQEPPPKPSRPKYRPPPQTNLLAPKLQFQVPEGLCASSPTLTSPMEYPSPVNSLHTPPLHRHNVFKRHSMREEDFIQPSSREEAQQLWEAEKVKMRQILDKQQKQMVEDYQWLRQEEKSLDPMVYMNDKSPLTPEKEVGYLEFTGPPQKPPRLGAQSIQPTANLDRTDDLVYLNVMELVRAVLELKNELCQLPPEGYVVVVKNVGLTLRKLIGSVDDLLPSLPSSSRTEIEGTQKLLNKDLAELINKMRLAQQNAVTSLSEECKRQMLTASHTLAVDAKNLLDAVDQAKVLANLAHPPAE
CYP2C19 inhib = blockers of cytochrome P450 2C19 activity – biochemical, luminescence, ADME assay, primary screen; CYP2C19 Supersomes, luciferin-H EGE luminescence, 30 min; 96,000 tested, 21% active; inhibition, % at 5 µM; P33261;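 active means CYP2C19 inhibition above a set limit at 5 µM in the primary screen, cut at about 50% in these data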;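 further: plate controls were negative control wells for no effect and 2.5 mM tranylcypromine positive control for full effect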
CYP2C9 activ = human CYP2C9 activators, primary screen, biochemical, luminescence. Cytochrome P450 2C9 (Homo sapiens), P11712. recombinant CYP2C9, luciferin-H conversion; stronger effect = higher value; factor 1 = untreated enzyme, 0 = blocked. activation factor at 5 µM. 96,000 tested, 1.4% active. AID 1024, 2008;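 active means activation factor of 2 or more for CYP2C9 at a 5 µM dose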;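 further: 0 = sulfaphenazole-blocked wells and 1 = vehicle-only wells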
The depositor's hits bear a star; / = not tested or not shown. An excerpt weighted towards active compounds, which were near 27% of everything screened.

SMILES	CYP2C19 activ	Cav3 T inh	CYP2C9 inhib	PTK2B oligo ant	CYP2C19 inhib	CYP2C9 activ
COC(=O)c1ccccc1NC(=O)CN1C(=O)c2ccccc2S1(=O)=O	0.9	-1.82	3.2	-0.67	12.7	1
Cc1ccc2occ(C3N[C@H](C(=O)O)CS3)c(=O)c2c1 (stereo partly drawn)	0.9	-0.843	20.3	-1.98	7.1	0.8
O=S(=O)(NCc1cc(-c2ccccc2)no1)c1ccc(Cl)cc1	0.2	-1.21	5.0	1.59	77.6*	0.9
CCCCNC(=O)c1ccc2c(c1)N(CC)C(=O)c1ccccc1S2(=O)=O	0.5	0.0368	89.7*	/	45.5	0.1
Cc1ccc(-c2nnn(CC(=O)Nc3cccc4cccnc34)n2)o1	0.7	-2.49	39.3	0.52	33.2	0.6
CC/C(O)=C(\C#N)c1nnc2n1CCCCC2	1.1	-0.196	-8.0	0.18	-10.4	1.1
Cc1ccc(S(=O)(=O)N2CCN(C(=O)CSC3CCCC3)CC2)c(C)c1	0.2	-3.73	-38.6	-0.96	76.4*	1.4
CCOc1cc(S(=O)(=O)NCc2ccccn2)ccc1Cl	/	0.869	/	0.14	/	/
O=C(CCN1C(=O)COc2ccccc21)NCCC1=CCCCC1	0.4	0.225	9.2	1.04	62.6*	0.9
COc1c2occc2c(OC)c2c(=O)cc(C(F)(F)C(F)(F)F)oc12	0	-0.51	60.6*	-3.21*	98.1*	0.4
COc1ccccc1-n1c(=O)c2c3c(sc2n2c(SC)nnc12)CCC3	/	2.18	/	0.7	/	/
COC(=O)COc1ccc(S(=O)(=O)NC2CCCCCC2)cc1	0.1	0.00933	87.7*	0.72	93.8*	0.1
COc1ccc(OC)c(NC(=O)c2ccccc2NS(=O)(=O)c2cccc3cccnc23)c1	0.2	-0.313	92.1*	-0.36	76.9*	0.1
CCN(CC)S(=O)(=O)c1cccc(NC(=O)C(=O)c2c(-c3ccccc3)cc3ccccn23)c1	0.4	/	64.8*	0.34	57.0*	0.4
COC(=O)c1ccc(Cn2c(O)c(N=O)c3ccccc32)o1	0.5	-0.00782	42.9	0.37	46.1	0.6
COc1ccc(/C=N/OCC(=O)Nc2nc3ccccc3s2)cc1	/	/	/	0.37	/	/
COC(=O)Nc1ccc(S(=O)(=O)Nc2ccc(O)cc2)cc1	/	0.403	/	0.27	/	/
COc1ccc(C(OC(=O)c2ccco2)C(=O)NCc2ccco2)cc1 (stereo not drawn)	0.9	0.627	19.9	0.07	13.1	0.8
COc1ccc(-n2c(C)nn(C)c2=O)c(OC)c1	0.6	/	6.1	-0.39	37.1	0.9
Cc1ccc(CCNC(=O)C2CCN(C(=O)N(C)C)CC2)cc1	0.9	0.908	10.6	-0.05	5.1	0.9
Cc1occc1C(=O)Nc1ccc2c(c1)OCO2	0.5	0.214	3.6	-0.13	54.1*	1
CC(Sc1ncc(C#N)c(N)n1)C(=O)Nc1ccccc1 (stereo not drawn)	0.8	-0.68	5.5	-0.28	24.0	0.9
COc1cc(C)c2occ(/C(C)=N\O)c2c1	0.9	-0.854	12.4	4.57	14.9	0.9
Cn1cccc1Cc1nnc(SCC(N)=O)n1-c1ccc(F)cc1	1.1	0.657	-2.1	/	-13.6	1
O=C(N/N=C/c1cn(-c2ccccc2)nc1-c1ccc(F)cc1)c1ccc(Br)o1	0.8	-0.00658	35.4	-0.65	16.1	0.6
SMILES	CYP2C19 activ	Cav3 T inh	CYP2C9 inhib	PTK2B oligo ant	CYP2C19 inhib	CYP2C9 activ
CC1(c2cc(C(F)(F)F)n3nc(C(=O)O)cc3n2)CC1	/	0.224	/	0.63	/	/
O=C(CSc1nc2[nH]ncc2c(=O)[nH]1)NCc1ccc(F)cc1	/	/	/	0.03	/	/
N#Cc1nc(-c2ccc(Cl)cc2)oc1NCc1cccc2c1OCO2	0.7	0.926	94.1*	-0.28	34.5	0.1
COc1ccc(S(=O)(=O)N(CC(=O)NCC2CCCO2)c2ccc(F)cc2)cc1OC (stereo not drawn)	0.5	1.25	27.5	1.15	53.2*	0.7
O=C(NCCOC(=O)c1ccncc1)c1ccccc1	0.3	0.219	92.5*	-0.12	71.1*	0.1
COc1ccc2c(c1)c(=O)oc1cc3oc(C)c(C)c3cc12	0.3	/	18.4	/	69.5*	0.8
CC[C@H](C)[C@@H](NC(=O)O[C@@H]1C(=O)c2cc(Br)ccc2O[C@H]1c1ccc2c(c1)OCO2)C(=O)OC	/	-1.06	/	/	/	/
Cc1[nH]n(-c2ccccc2)c(=O)c1C(C[N+](=O)[O-])c1ccccc1Cl (stereo not drawn)	0.1	0.218	92.4*	-0.82	87.7*	0.1
COc1ccc(C(=O)n2nnc3ccccc32)cc1Br	1	/	4.7	1.38	4.7	1
CC(C)C(c1nnnn1Cc1ccccc1)N(Cc1ccco1)Cc1cccs1 (stereo not drawn)	0	-0.974	88.8*	-0.07	95.8*	0.1
COc1cc(S(=O)(=O)NCC2CCCO2)c(OC)cc1Cl (stereo not drawn)	0.3	0.572	1.8	-0.13	65.9*	1
Cc1cccc2cc(CN(CC3CCCO3)C(c3nnnn3Cc3ccco3)C(C)C)c(=O)[nH]c12 (stereo not drawn)	0.8	/	39.0	0.62	15.3	0.6
Cc1nc(SCC(=O)Nc2ccc3c(c2)OCO3)c(C#N)c2c1CCCC2	0.8	0.321	16.0	-3.23*	21.3	0.8
CCOC(=O)c1sc2ncnc(N3CCN(c4ccc(OC)cc4)CC3)c2c1C	0.8	-0.703	19.9	-0.01	15.2	0.8
O=C(Nc1cnc2ccccc2c1)C1COc2ccccc2O1 (stereo not drawn)	0.1	-11.6*	53.7*	-0.28	90.5*	0.5
CCOc1ccc(OCC)c(NC(=O)CCn2cccc2)c1	0.8	0.299	9.2	-0.04	21.5	0.9
CCOC(=O)C1CCN(C(=O)COc2cccc(C)c2)CC1	0.2	-0.247	19.9	0.38	81.3*	0.8
Cc1cccc(C(=O)N2CCC(n3nnc4cc(F)ccc43)CC2)c1	0.2	3.1	82.0*	1.2	83.8*	0.2
O=C(CC1C(=O)NC2CCCCC2N1C(=O)c1ccc(F)cc1)Nc1ccccc1 (stereo not drawn)	0.7	-0.0221	55.7*	-0.35	34.6	0.4
CCOC(=O)c1c(-c2ccccc2)oc2ccc(OC)cc12	0.5	0.387	65.0*	0.5	51.5*	0.3
NS(=O)(=O)c1ccc(NC(=O)C2CCCO2)cc1 (stereo not drawn)	1	0.988	-10.3	/	3.2	1.1
CCOC(=O)c1sc(NC(NC(=O)c2ccco2)(C(=O)OC)C(F)(F)F)nc1C (stereo not drawn)	0.9	/	55.9*	-0.7	7.4	0.4
